Reference: PubChem BioAssay
For some assays here: Potency and affinity values are given separately. The source made the active and inactive calls.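 The calls were made as follows, unless noted: active = membrane potential signal rise above negative control mean plus 3 SD in both duplicates, also active in the earlier TRPC4 screen; inactive = the rest.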

Tests used:
[1] = tested on: TRPC4 beta (transient receptor potential cation channel C4), mouse; experiment: TRPC4 cation channel opening, retest – cell-based, Fluo4 calcium, HEK293 TRPC4beta/mu-opioid, duplicates, 10 µM, confirmation (AID 2426;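 active = fluorescence ratio normalized to control raised more than 50% in primary screen plus both repeat runs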;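 as to activation: percent rise of integrated ratio over buffer wells lacking compound which define 0%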); details: Fluo4 calcium fluorescence, at 10 µM; hits give high values
[2] = tested on: transient receptor potential cation channel C4 beta (TRPC4), mouse; experiment: TRPC4 cation channel opening, second retest – cell-based, second round, Fluo4, HEK293 TRPC4beta/mu-opioid, 1 µM, confirmation (AID 2461;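 active = primary screen active and over 50% activation in each of two duplicate runs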;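 as to activation: 0% = wells without test compound as baseline of integrated fluorescence ratio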); details: Fluo4 calcium fluorescence, at 1 µM; hits give high values
[3] = tested on: TRPC4 (transient receptor potential cation channel C4 beta), mouse; experiment: potentiation of DAMGO EC20 TRPC4 response – cell-based, second round, Fluo-4, HEK293 TRPC4beta/mu-opioid, 1 µM, confirmation (AID 2554;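 active = primary screen hit whose fluorescence ratio, in both repeats, exceeds the weak agonist control mean by 3 SD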); details: DAMGO EC20, Fluo-4 calcium flux, at 1 µM; hits give high values
[4] = tested on: TRPC4 beta (transient receptor potential cation channel C4), mouse; experiment: potentiation of DAMGO EC20 TRPC4 response – cell-based, Fluo-4, HEK293 TRPC4beta/mu-opioid, confirmation (AID 2555;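 active = primary screen hit whose calcium fluorescence ratio, in both repeats, exceeds the weak agonist control mean by 3 SD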); details: DAMGO EC20, Fluo-4 calcium flux, at 10 µM; hits give high values
[5] = molecular target: Short transient receptor potential channel 4 (Mus musculus) (UniProt Q9QUQ5); experiment: blockers of DAMGO-evoked TRPC4 calcium flux – cell-based, Fluo4, HEK293 TRPC4beta/mu-opioid, confirmation (AID 2636;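 active = calcium signal cut by more than 3 SD below the full-agonist control yet still positive, in both repeats and the earlier primary screen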); details: at 10 µM; hits give high values
[6] = molecular target: Short transient receptor potential channel 4 (Mus musculus) (UniProt Q9QUQ5); experiment: blockers of DAMGO-evoked TRPC4 calcium flux – cell-based, second round, Fluo4, HEK293 TRPC4beta/mu-opioid, 1 µM, confirmation (AID 2637;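 active = calcium signal ratio cut to more than 3 SD under the fully stimulated control mean yet still positive, in both repeats and the primary screen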); details: at 1 µM; hits give high values
[7] = molecular target: Short transient receptor potential channel 4 (Mus musculus) (UniProt Q9QUQ5); experiment: potentiation of DAMGO-evoked TRPC4 calcium signal – cell-based, HEK293 TRPC4/mu-opioid, Fluo-4 calcium, EC20 DAMGO, dose response (AID 434941;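 active = earlier screen potentiator hit that boosts the TRPC4 ion channel at some dose, with a dose response; inactive = no potentiation, no dose response, or not a prior hit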;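 also: calcium entry triggered by an EC20 dose of DAMGO at the co-expressed mu-opioid receptor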)
[8] = molecular target: Short transient receptor potential channel 4 (Mus musculus) (UniProt Q9QUQ5); experiment: block of DAMGO-driven TRPC4 calcium entry – cell-based, HEK293 TRPC4/mu-opioid, Fluo-4 calcium, dose response (AID 434942;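 active = primary screen inhibitor hit that blocks the TRPC4 channel at some tested dose, yielding a dose curve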)
[9] = molecular target: Short transient receptor potential channel 6 (Mus musculus) (UniProt Q61143); experiment: TRPC6 blockade by TRPC4 inhibitor hits – cell-based, HEK293, membrane potential dye, duplicate, selectivity assay for TRPC4 inhibitor project, confirmation (AID 434948;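 active = active in primary screen and both duplicates, each dropping signal beyond three positive-control SD with fluorescence still positive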); details: HEK293 TRPC6, membrane potential dye fluorescence, at 10 µM, stimulated with maximal-effect acetylcholine; hits give high values
[10] = molecular target: Short transient receptor potential channel 6 (Mus musculus) (UniProt Q61143); experiment: TRPC6 opening by TRPC4 activator hits – cell-based, HEK293, membrane potential dye, duplicate, selectivity assay for TRPC4 activator project, confirmation (AID 434950); details: HEK293 TRPC6, membrane potential fluorescence, at 10 µM; activation: hits give high values; outcome: activation;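 as to activation: 0% = buffer only wells and 100% = acetylcholine maximal-effect wells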
[11] = molecular target: Short transient receptor potential channel 6 (Mus musculus) (UniProt Q61143); experiment: positive modulators of mouse TRPC6 channel – HEK293 cells, membrane potential dye, duplicate, selectivity assay for TRPC4 potentiator project, confirmation (AID 434952;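 active = compound raising the membrane signal above positive-control mean plus 3 SD in both repeats, and a primary screen hit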); details: HEK293 TRPC6, membrane potential dye fluorescence, at 10 µM, maximal acetylcholine added after compound; hits give high values
[12] = molecular target: Short transient receptor potential channel 4 (Mus musculus) (UniProt Q9QUQ5); experiment: calcium flux activators in TRPC4/5HT1a cells, counter-screen for TRPC4 activator project, cell-based, second counter screen, HEK293 TRPC4/5HT1a, Fluo-4 (AID 434977;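 active = calcium signal rise above buffer-control mean plus 5 SD in both duplicates, and also a hit in the primary screen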;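 as to activation: plate controls were assay buffer for no effect and maximal serotonin response for full effect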); details: Fluo-4 calcium flux, at 10 µM; hits give high values
[13] = serotonin-gated TRPC4 signal block – cell-based, second counter screen, HEK293 TRPC4/5HT1a, Fluo-4, counter-screen for TRPC4 inhibitor project, confirmation (AID 434978;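 active = primary screen active whose calcium signal fell more than 3 SD beyond the full-serotonin control mean in both duplicate plates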;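 also: serotonin given first at submaximal then at maximal dose after compound preincubation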); details: Fluo-4 calcium flux, at 10 µM, serotonin added to trigger calcium flux; hits give high values
[14] = tested on: TRPC4 (mouse), co-expressed with 5HT1a in HEK293; experiment: enhancement of serotonin-evoked TRPC4 response – cell-based, second counter screen, HEK293 TRPC4/5HT1a, Fluo-4, counter-screen for TRPC4 potentiator project, confirmation (AID 434979;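 active = signal rise over 3 SD above mean of control wells given weak agonist, in both repeats and first screen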); details: Fluo-4 calcium flux, at 10 µM, serotonin added at its EC20 dose; hits give high values
[15] = nonspecific calcium rise without TRPC4 – cell-based, HEK293 mu-opioid receptor line, counter-screen for TRPC4 activator project, confirmation (AID 449723;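 active = hit in primary screen, with calcium signal over 5 SD above buffer well mean in both duplicates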;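 also: counter screen cells carry the mu-opioid receptor alone and lack TRPC4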); details: HEK293 mu-opioid cells, Fluo-4 calcium fluorescence, at 10 µM; hits give high values
[16] = nonspecific potentiation of DAMGO calcium response – cell-based, HEK293 mu-opioid receptor line, counter-screen for TRPC4 allosteric potentiator project, confirmation (AID 449724;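 active = calcium signal rise more than 3 SD above the low-dose agonist control mean, in both duplicate plates and the primary screen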); details: HEK293 mu-opioid receptor cells, Fluo-4 calcium flux, at 10 µM, compound added before EC20 DAMGO stimulus; hits give high values

Measured: activation

Chain of Short transient receptor potential channel 4 (Mus musculus) (Q9QUQ5 whole entry, looked up): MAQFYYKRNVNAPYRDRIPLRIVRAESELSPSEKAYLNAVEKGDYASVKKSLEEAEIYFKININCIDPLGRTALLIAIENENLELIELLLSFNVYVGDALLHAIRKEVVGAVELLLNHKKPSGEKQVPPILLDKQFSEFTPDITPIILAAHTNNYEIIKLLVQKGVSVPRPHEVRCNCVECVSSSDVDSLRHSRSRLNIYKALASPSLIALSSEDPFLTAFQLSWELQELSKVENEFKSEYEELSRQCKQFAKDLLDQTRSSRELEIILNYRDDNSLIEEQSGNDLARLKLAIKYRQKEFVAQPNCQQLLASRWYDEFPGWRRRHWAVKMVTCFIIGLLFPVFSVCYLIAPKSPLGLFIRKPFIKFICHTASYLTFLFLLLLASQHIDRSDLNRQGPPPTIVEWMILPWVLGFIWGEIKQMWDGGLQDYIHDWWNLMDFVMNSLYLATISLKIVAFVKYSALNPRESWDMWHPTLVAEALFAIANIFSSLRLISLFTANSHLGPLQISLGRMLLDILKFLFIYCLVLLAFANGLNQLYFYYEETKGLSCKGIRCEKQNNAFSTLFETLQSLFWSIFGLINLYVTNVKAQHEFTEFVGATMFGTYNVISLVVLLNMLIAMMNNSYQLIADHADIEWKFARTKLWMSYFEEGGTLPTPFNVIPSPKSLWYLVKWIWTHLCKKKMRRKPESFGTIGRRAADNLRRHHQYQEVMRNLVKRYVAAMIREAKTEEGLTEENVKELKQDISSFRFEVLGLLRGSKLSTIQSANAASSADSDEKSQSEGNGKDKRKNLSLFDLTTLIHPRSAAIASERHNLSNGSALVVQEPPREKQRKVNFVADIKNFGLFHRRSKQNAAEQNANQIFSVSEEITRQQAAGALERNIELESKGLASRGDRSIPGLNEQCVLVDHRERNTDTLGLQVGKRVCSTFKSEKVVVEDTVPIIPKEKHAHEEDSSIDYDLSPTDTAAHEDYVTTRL
Chain of Short transient receptor potential channel 6 (Mus musculus) (Q61143 whole entry, looked up): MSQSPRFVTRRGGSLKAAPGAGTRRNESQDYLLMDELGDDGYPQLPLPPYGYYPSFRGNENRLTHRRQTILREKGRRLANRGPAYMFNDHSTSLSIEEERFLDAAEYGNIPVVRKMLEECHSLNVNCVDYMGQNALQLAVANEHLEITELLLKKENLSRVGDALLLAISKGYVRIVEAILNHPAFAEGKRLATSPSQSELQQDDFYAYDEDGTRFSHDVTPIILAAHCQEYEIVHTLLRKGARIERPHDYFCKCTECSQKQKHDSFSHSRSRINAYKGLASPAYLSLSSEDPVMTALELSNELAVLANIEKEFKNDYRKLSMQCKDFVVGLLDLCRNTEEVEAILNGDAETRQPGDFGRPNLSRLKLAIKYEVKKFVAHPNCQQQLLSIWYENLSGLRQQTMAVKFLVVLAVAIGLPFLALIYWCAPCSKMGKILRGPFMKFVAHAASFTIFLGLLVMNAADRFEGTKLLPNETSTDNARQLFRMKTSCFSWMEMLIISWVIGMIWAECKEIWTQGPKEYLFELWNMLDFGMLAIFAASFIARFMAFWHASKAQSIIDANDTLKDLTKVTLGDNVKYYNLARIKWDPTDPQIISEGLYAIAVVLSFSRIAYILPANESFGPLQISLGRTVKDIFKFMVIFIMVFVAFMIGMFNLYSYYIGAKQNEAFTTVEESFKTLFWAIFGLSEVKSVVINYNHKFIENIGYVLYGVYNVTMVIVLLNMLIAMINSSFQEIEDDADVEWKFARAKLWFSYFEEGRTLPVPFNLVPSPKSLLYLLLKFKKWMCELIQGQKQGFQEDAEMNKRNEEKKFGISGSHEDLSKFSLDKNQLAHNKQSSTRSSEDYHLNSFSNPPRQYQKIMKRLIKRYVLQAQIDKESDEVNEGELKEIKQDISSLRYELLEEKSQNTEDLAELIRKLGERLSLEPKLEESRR

N=c1n(Cc2ccccc2)c2ccccc2n1CC(O)COc1ccccc1 (centres undefined)
active: [10] 54%
inactive: all other assays above

O=C(CCCCn1c(=O)[nH]c2ccccc2c1=O)NC1CCN(Cc2ccccc2)CC1
active: [10] 35%
inactive: all other assays above

Fc1ccc(NC(=S)NCCc2ccccn2)cc1
active: [1] 199% | [2] 60% | [12] 88%
inactive: all other assays above

CCOC(=O)C1(CC2CCCCO2)CCN(Cc2cc(F)ccc2-n2cccn2)CC1 (centres undefined)
active: [10] 76.5%
inactive: all other assays above

CCN1CCN(c2c(Cl)cccc2NC(=O)c2ccc([N+](=O)[O-])cc2)CC1
active: [1] 80% | [12] 7.83%
inactive: all other assays above

Cc1cccc(C(=O)NC(=S)NNC(=O)Cc2ccccc2)c1
active: [1] 238% | [10] 32.5% | [12] 133% | [15] 44.1%
inactive: all other assays above

Cc1ccc(NC(=S)NC2CC3CCC(C2)N3Cc2ccco2)c(C)c1 (centres undefined)
active: [1] 116% | [12] 25.9%
inactive: all other assays above

O=C(NCCNC1CCC(c2ccccc2)CC1)c1cccs1 (centres undefined)
active: [1] 169% | [2] 95% | [10] 66% | [12] 103%
inactive: all other assays above

CCCn1ncc(CN2CCC(n3nccc3NC(=O)CCc3ccccc3)CC2)c1C
active: [1] 132% | [2] 115% | [10] 36.5%
inactive: all other assays above

CCn1c(N2CCN(C(=S)NCC(C)C)CC2)nc2ccccc21
active: [1] 98% | [10] 39.5% | [12] 27.9%
inactive: all other assays above

COC(=O)C1CCN(Cc2cn(-c3ccccc3)nc2-c2ccc3c(c2)OCO3)CC1
active: [10] 45%
inactive: all other assays above

CN(C)c1ccc(-c2sc(Nc3ccccc3)n[n+]2-c2ccc(F)cc2)cc1
active: [1] 406% | [10] 45% | [12] 10.7% | [15] 274%
inactive: all other assays above

CN1CCCC(OC(=O)c2cc(Br)ccc2Cl)C1 (centres undefined)
active: [1] 116% | [2] 87% | [10] 47% | [12] 43.7%
inactive: all other assays above

COc1ccc(C(CNC(=O)c2ccccc2SC)N(C)C)cc1 (centres undefined)
active: [1] 99% | [10] 56%
inactive: all other assays above
